Compound activity: PubChem, NMMLSC
VLA-4 antagonist: inhibitors of LDV-FITC binding to Mn2+-activated VLA-4, primary screen, Jurkat cells; inhibition, % at 10 µM (by protocol); LDV-FITC binding with Mn2+, flow cytometry; 100% = Mn2+-driven binding gain fully reversed; 24,000 compounds, 0.2% hits; Integrin alpha-4 (Homo sapiens), P13612;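 active = inhibition above 50%; inconclusive = compound itself fluorescent, judged against control cell fluorescence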
FPR binder: human FPR ligands by binding competition, primary screen, cell-based, FPRL1 counter-screen, flow cytometry; fMet-Leu-Phe receptor (Homo sapiens), P21462; FPR-expressing cells, fluorescent ligand binding; inhibition, % (test concentration not listed); 24,000 compounds, 0.74% hits; AID 440, 2006
FPRL1 ligand: human FPRL1 ligands by binding competition, primary screen, cell-based, FPR counter-screen, flow cytometry | N-formyl peptide receptor 2 (Homo sapiens), P25090 | FPRL1-expressing cells, fluorescent ligand binding inhibition | inhibition, % (concentration not given with the values) | 24,000 compounds, 0.3% hits
VLA-4 allo ag: enhancers of LDV-FITC binding to VLA-4 integrin, primary screen, Jurkat cells, flow cytometry; AID 528, 2006; Integrin alpha-4 (Homo sapiens), P13612; activation, % at 10 µM (by protocol); 24,000 tested, under 10 active;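 active = fluorescent ligand binding to cells raised by more than 40% of the manganese-induced maximum; inconclusive = compound's own fluorescence above 85% of the ligand control signal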
Jurkat autofluor: compound autofluorescence on Jurkat cells, primary screen, artefact control for VLA-4 allosteric ligand project, cell-based, flow cytometry | 24,000 compounds, 0.61% hits | AID 576, 2007 | stronger effect = higher value; 1 = vehicle-only cell background | fluorescence ratio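 (tested at 10 µM compound in the well)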;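 active = fluorescence ratio above 2.44, which is 1 plus 3 SD of all ratios; inconclusive = signal too bright to measure linearly, ratio around 10 or more; inactive = fluorescence ratio below 2.44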;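 note: green fluorescence of cells measured with 488 nm excitation and 530 nm emission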
LNCaP diff act: activators of LNCaP prostate cell differentiation, primary screen, flow cytometry side scatter. AID 795, 2007. 24,000 compounds, 0.56% hits. 4 d. side scatter shift, % at 10 µM;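 active = side scatter shift above 30%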;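 note: androgen-responsive LNCaP prostate cancer cells in charcoal-stripped serum medium; higher shift means more granular cells and more differentiation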
Of the large screens only hits and unclear results are named; the others gave an inactive call. Compounds with a hit are over-represented: about 1.9% of the library has one in this group of screens. Cut-off read from the data, not from the text of the source, unless noted: active = inhibition above about 30%; inconclusive = no clear call, values can overlap the other calls; inactive = below that.

CCCOc1ccc(C2C(C(=O)c3ccc(C)o3)=C(O)C(=O)N2Cc2cccnc2)cc1 (centres undefined)	FPR binder 52
COC(=O)c1ccccc1S(=O)(=O)N(Cc1cc2cc3c(cc2[nH]c1=O)OCO3)C1CCCCC1	LNCaP diff act 41
Cn1nc(-c2ccc(Cl)cc2)c2cc(C(=O)NCC3CCCO3)sc21 (centres undefined)	VLA-4 antagonist inconclusive, VLA-4 allo ag inconclusive
Cc1ccc(CNc2nc3ccccc3n3nnnc23)cc1	VLA-4 antagonist inconclusive, VLA-4 allo ag inconclusive, Jurkat autofluor inconclusive, LNCaP diff act 35.0
Cc1nn(Cc2ccc(F)cc2)c(C)c1NC(=O)c1cc(-c2ccc3c(c2)OCO3)on1	LNCaP diff act 30
